The source of these data is ChEMBL document CHEMBL3988442, “University of Dundee, Small-Polar-MMV Screening Library” (2021).

Among all 69,000 compounds or so, about 950 (1.4%) showed an effect of 50% or more. What follows is part of a selection rich in strong results, with near analogues and random picks from the rest.

The assay deals with Mycobacterium tuberculosis. Nature of the assay: Cornell M. t heat shock assay. Note: in the data most compounds retested in dose-response had high values. Type of assay: functional, organism-based. Further details: dose or concentration left out as unconfirmed.
As for `COc1c(CNC(c2ccc(F)cc2)c2nccn2C)c(C)nn1C` (stereo unspecified), the “Percent Effect” value came out at -11.67%.

On to `CC(C)CC(NCc1cscn1)c1ccccn1` (stereo unspecified), for which the “Percent Effect” value was 27.38%.

Consider `Cc1cccc(CN(Cc2ccccn2)S(=O)(=O)N(C)C)c1`, for which the “Percent Effect” value is -11.53%.

Turning to `CCCOCC(=O)N1CCCN(Cc2csc(CC)n2)CC1`, the “Percent Effect” value was determined as 22.03%.

As for `CC(C)c1noc(CS(=O)(=O)CC(=O)NCC(F)(F)F)n1`, the “Percent Effect” value stood at 45.89%.

Take `CCn1ncc2c1CCCC2NCc1ccc(C)s1` (stereo unspecified): the “Percent Effect” value is on record as 16.54%.

On to `O=C(CCc1ccco1)Nc1cc(C(F)(F)F)c[nH]c1=O`, for which the “Percent Effect” value worked out at -7.508%.

Regarding `C[S+]([O-])c1nncn1CC(=O)c1ccc(Br)cc1` (stereo unspecified), the “Percent Effect” value is given as 11.9%.

Consider `O=C(CCc1ccccc1)C1CCCN(Cc2cncn2C2CC2)C1` (stereo unspecified), for which the “Percent Effect” value is 5.776%.

Take `CNc1cncc(C2CCCN2Cc2ccccc2OCC(=O)O)n1` (stereo unspecified): the “Percent Effect” value is reported as 2.446%.

As to `Cc1cnc(CN2CCN(c3ccc4nncn4n3)C(C)C2)cn1` (stereo unspecified), the “Percent Effect” value was -3.544%.

Take `O=C(Nc1cccnc1)[C@H]1C[C@@H]2CN(S(=O)(=O)C3CC3)C[C@H]1O2`: the “Percent Effect” value is -11.95%.

For the compound `Cc1ncsc1CN1C[C@@H]2COC[C@]2(CNC(=O)c2ccccc2)C1.O=C(O)C(F)(F)F`, the “Percent Effect” value was -24.18%.

Take `Cc1cc(C)c(CNC(=O)NCC2CCOC2)c(=O)[nH]1` (stereo unspecified): the “Percent Effect” value worked out at -20.09%.

`CC(C)c1cc(CN2CCNCC2)no1`: the “Percent Effect” value was 100.9%.

Take `CN(Cc1nc(N)nc(N(C)C)n1)Cc1cccc2ccccc12`: the “Percent Effect” value was -5.133%.

With `CCOCCCn1c(NC(=O)c2cc(C)on2)nc2ccccc21`, the “Percent Effect” value was 59.74%.

Take `CCN1CCc2c(sc3c2C(=O)NC(/C=C\c2ccccc2)N3)C1` (stereo unspecified): the “Percent Effect” value was -24.35%.

For `CC(=O)N1N=C(c2ccccc2)OC1C(=O)NCC(=O)OC(C)(C)C` (stereo unspecified), the “Percent Effect” value is reported as 21.44%.

In the case of `CN(C)S(=O)(=O)NCc1nc(-c2cccc(F)c2)c(-c2ccccn2)[nH]1`, the “Percent Effect” value was found to be 62.81%.

In the case of `COc1ccc(CN(Cc2cncn2C)CC2CCCO2)cc1.O=C(O)CC(O)(CC(=O)O)C(=O)O` (stereo unspecified), the “Percent Effect” value is listed as 1.542%.

For the compound `CCn1cc(N2Cc3nc(N(C)C)ncc3C2=O)cn1`, the “Percent Effect” value was 8.315%.

With `Cc1ccc(CNCc2nccn2C)c(OCC2CC2)c1`, the “Percent Effect” value is 39.25%.

Consider `O=C(CN1CCOC(Cn2cccn2)C1)NCc1cccs1` (stereo unspecified), for which the “Percent Effect” value was -0.5047%.

Consider `Cc1nc(C)n(CC2CCCN2Cc2cn3ccsc3n2)n1` (stereo unspecified), for which the “Percent Effect” value is 52.44%.

`CN(C)C(=O)CN1CCOCC2(C1)CN(c1ncccn1)CCO2.O=C(O)C(F)(F)F` (stereo unspecified): the “Percent Effect” value is given as -21.69%.
